Data from PubChem BioAssay (Tox21).
Values joined by “and” are separate entries in the source; they are usually repeats but may differ in a detail not shown here. Equal values may be shown once. Records with an inconclusive call do not appear. Some compounds were tested as several samples or in several runs, with calls that do not always agree. Active and inactive are the calls of the source. Unless noted, calls follow the shape of the dose curve; as a rule, active = well fitted curve in the direction sought with a large enough effect in the repeat runs; inconclusive = weak or mixed curves; inactive = no such curve, though single readings can be large; an effect the other way counts as inactive or inconclusive.

How the values were obtained:
[1] = qHTS assay to identify aromatase inhibitors - cell viability counter screen (AID 743084);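 also: cells stimulated with testosterone during compound exposure; nearly all actives have a fitted effect of over 55% in size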; also: potency is read from the fitted curve at half-maximal effect
[2] = target: Aryl hydrocarbon receptor (Homo sapiens) (UniProt P35869); assay: qHTS assay to identify small molecule that activate the aryl hydrocarbon receptor (AhR) signaling pathway (AID 743085); also: nearly all actives have a fitted effect of over 15% in size; also: potency is read from the fitted curve at half-maximal effect;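 as to activation: HG2L7.5c1 human HepG2 liver cells with stably integrated DRE-driven firefly reporter; series mostly up to about 70 µM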
Outline: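 Measured in HG2L7.5c1 cells: CellTiter-Fluor signal (30 min incubation, 37C) for viability, then luciferase luminescence (30 min, room temperature). Compound contact time was 24 h at 37C, following a 5 h pre-incubation.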

[3] = qHTS assay to identify small molecule that activate the aryl hydrocarbon receptor (AhR) signaling pathway - cell viability counter screen (AID 743086);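 also: HepG2 liver cells carrying the AhR DRE luciferase reporter; series mostly up to about 70 µM; nearly all actives have a fitted effect of over 45% in size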
Outline: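 Cytotoxicity counter screen: CellTiter-Fluor signal (30 min, 37 C) in 4000 HepG2 cells/well carrying the DRE-luciferase reporter, following 24 h compound exposure at 37 C.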

[4] = target: Peroxisome proliferator-activated receptor gamma (Homo sapiens) (UniProt P37231); assay: qHTS assay to identify small molecule agonists of the peroxisome proliferator-activated receptor gamma (PPARg) signaling pathway (AID 743094; active = well fitted activation curve with a large enough effect in the signal ratio in the repeat runs, not every such curve was filed as active; the % refers to the signal ratio; also: potency is read from the fitted curve at half-maximal effect)
Outline: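 Agonism was assessed in a beta-lactamase reporter system, HEK293H cells with a stably integrated UAS-bla construct under PPARg control; the 17 h treatment at 37C preceded a 1 h room-temperature FRET substrate read.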

[5] = target: Peroxisome proliferator-activated receptor gamma (Homo sapiens) (UniProt P37231); assay: qHTS assay to identify small molecule antagonists of the peroxisome proliferator-activated receptor gamma (PPARg) signaling pathway (AID 743191; calls by dose curve; also: series mostly up to about 63 µM; nearly all actives have a fitted effect of over 30% in size)
Outline: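 Beta-lactamase reporter under UAS control in HEK293H PPARg-bla cells; compound treatment 17 h at 37C. Read-out: fluorescence intensity after 1 h room-temperature incubation with LiveBLAzer B/G FRET substrate.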

[6] = qHTS assay to identify small molecule antagonists of the peroxisome proliferator-activated receptor gamma (PPARg) signaling pathway - cell viability counter screen (AID 743194); also: nearly all actives have a fitted effect of over 55% in size
Outline: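 Viability was measured as CellTiter-Glo luminescence in GeneBLAzer PPARg UAS-bla HEK293H cells. These cells had been exposed 17 h at 37 C to compounds together with rosiglitazone at 50 nM final, with the beta-lactamase readout taken in the same wells.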

[7] = qHTS assay for small molecule agonists of the antioxidant response element (ARE) signaling pathway (AID 743202; active = well fitted activation curve with a large enough effect in the signal ratio in the repeat runs, not every such curve was filed as active; the % refers to the signal ratio; also: potency is read from the fitted curve at half-maximal effect)
Outline: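 After 16 hours of compound treatment at 37 C, HepG2 cells with a stably integrated ARE-driven beta-lactamase reporter were loaded 2 hours at room temperature with LiveBLAzer B/G FRET substrate and fluorescence intensity measured.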

[8] = qHTS assay for small molecule agonists of the antioxidant response element (ARE) signaling pathway - cell viability counter screen (AID 743203; calls by dose curve; also: nearly all actives have a fitted effect of over 55% in size; also: potency is read from the fitted curve at half-maximal effect)
Outline: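 ATP content via CellTiter-Glo luminescence served as the viability measure. Cells: ARE-bla HepG2, 2,000 per well. Exposure: 16 hrs, 37C/5% CO2.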

[9] = qHTS assay for small molecule activators of the heat shock response signaling pathway - cell viability counter screen (AID 743209); also: nearly all actives have a fitted effect of over 50% in size
Outline: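 Compounds dissolved in DMSO were added to overnight-plated HSE-bla HeLa cells and left 5 h at 37 C. Cell viability was quantified by luminescence using CellTiter-Glo.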

[10] = qHTS assay for small molecule activators of the heat shock response signaling pathway (AID 743210; active = well fitted activation curve with a large enough effect in the signal ratio in the repeat runs, with a control signal flat, not every such curve was filed as active; the % refers to the signal ratio; also: series mostly up to about 63 µM)
Outline: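 Compound exposure lasted 5 h at 37 C in HeLa cells carrying a heat-shock-element-driven beta-lactamase reporter. Read-out: fluorescence intensity after 2.5 h room-temperature loading with LiveBLAzer B/G FRET substrate.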

[11] = qHTS assay to identify small molecule agonists of the peroxisome proliferator-activated receptor delta (PPARd) signaling pathway - cell viability counter screen (AID 743211); also: nearly all actives have a fitted effect of over 55% in size; also: potency is read from the fitted curve at half-maximal effect
Outline: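 Following 5 h plating at 37 C and 5% CO2, PPARd UAS-bla HEK293H cells took up test compounds for 17 h. Viability was quantified by luminescence 30 min after CellTiter-Glo addition at room temperature.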

[12] = target: Peroxisome proliferator-activated receptor delta (Homo sapiens) (UniProt Q03181); assay: qHTS assay to identify small molecule agonists of the peroxisome proliferator-activated receptor delta (PPARd) signaling pathway (AID 743212; calls by dose curve)
Outline: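 Beta-lactamase reporter readout: a ratiometric FRET signal from the LiveBLAzer substrate after 2 h at room temperature. Compound exposure at 37 °C in PPARδ-bla HEK293H cells driven by an upstream activator sequence.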

[13] = qHTS assay to identify small molecule antagonists of the peroxisome proliferator-activated receptor delta (PPARd) signaling pathway - cell viability counter screen (AID 743213); also: nearly all actives have a fitted effect of over 50% in size
Outline: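 Luminescence from CellTiter-Glo, added after the bla read and incubated 30 min at room temperature, gives viability of HEK293H PPARd-bla cells exposed to compounds for 17 h at 37 C with 300 nM L165041.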

[14] = target: Peroxisome proliferator-activated receptor delta (Homo sapiens) (UniProt Q03181); assay: qHTS assay to identify small molecule antagonists of the peroxisome proliferator-activated receptor delta (PPARd) signaling pathway (AID 743215; active = well fitted inhibition curve with a large enough effect in the signal ratio in the repeat runs, not every such curve was filed as active; the % refers to the signal ratio;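 also: cells stimulated with agonist L165041 at 300 nM final during compound exposure; series mostly up to about 62 µM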)
Outline: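 Here, a reporter line (HEK293H, beta-lactamase under a UAS) measures PPARd signaling. Compounds are tested against agonist L165041 at 300 nM final concentration over 17 h at 37 C, with fluorescence read after substrate.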

[15] = target: Bile acid receptor (Homo sapiens) (UniProt Q96RI1); assay: qHTS assay to identify small molecule antagonists of the farnesoid-X-receptor (FXR) signaling pathway (AID 743217; active = well fitted inhibition curve with a large enough effect in the signal ratio in the repeat runs, not every such curve was filed as active; the % refers to the signal ratio)
Outline: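 Test compounds are pin-transferred onto FXR-bla HEK 293T cells, then chenodeoxycholic acid is added at 50 uM final. After 16 h at 37 °C, LiveBLAzer B/G substrate is applied for 2 h at room temperature and fluorescence read.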

[16] = qHTS assay to identify small molecule agonists of the farnesoid-X-receptor (FXR) signaling pathway - cell viability counter screen (AID 743218); also: nearly all actives have a fitted effect of over 45% in size
Outline: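 Quantitative HTS counter screen measuring ATP-based viability via CellTiter-Glo luminescence in HEK 293T cells carrying a UAS-driven beta-lactamase reporter, after 16 h compound exposure at 37 C.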

[17] = target: Bile acid receptor (Homo sapiens) (UniProt Q96RI1); assay: qHTS assay to identify small molecule agonists of the farnesoid-X-receptor (FXR) signaling pathway (AID 743220; active = well fitted activation curve with a large enough effect in the signal ratio in the repeat runs, not every such curve was filed as active; the % refers to the signal ratio)
Outline: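 FXR-UAS-bla HEK 293T cells carrying a UAS-driven beta-lactamase reporter were plated for 5 h at 37C/5% CO2, then exposed to DMSO-dissolved Tox21 10K compounds for 16 h at 37C. A LiveBLAzer B/G FRET substrate was loaded for 2 h at room temperature before fluorescence reading.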

[18] = qHTS assay to identify small molecule antagonists of the farnesoid-X-receptor (FXR) signaling pathway - cell viability counter screen (AID 743221; active = well fitted cell-killing curve with a large enough effect in the repeat runs, not every such curve was filed as active; also: nearly all actives have a fitted effect of over 50% in size)
Outline: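 Compound effects on cell number were measured as CellTiter-Glo luminescence in HEK 293T cells expressing FXR-UAS-bla, after 16 h at 37 C with 50 uM CDCA (final).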

[19] = target: Vitamin D3 receptor (Homo sapiens) (UniProt P11473); assay: qHTS assay to identify small molecule agonists of the vitamin D receptor (VDR) signaling pathway (AID 743222; calls by dose curve)
Outline: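 Tox21 cell reporter format: VDR-bla line, 16 h compound exposure in 5% CO2 at 37C, then fluorescence intensity after 2 h with LiveBLAzer B/G FRET substrate.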

[20] = target: Vitamin D3 receptor (Homo sapiens) (UniProt P11473); assay: qHTS assay to identify small molecule antagonists of the vitamin D receptor (VDR) signaling pathway (AID 743223; active = well fitted inhibition curve with a large enough effect in the signal ratio in the repeat runs, not every such curve was filed as active; the % refers to the signal ratio)
Outline: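 Beta-lactamase activity in VDR-bla cells is measured by FRET substrate fluorescence (2 h, room temperature) after cells spend 16 h at 37C with test compound and 3 nM final 1alpha,25-dihydroxyvitamin D3.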

Measured: Potency

Chain of Bile acid receptor (Homo sapiens) (Q96RI1 whole entry, looked up): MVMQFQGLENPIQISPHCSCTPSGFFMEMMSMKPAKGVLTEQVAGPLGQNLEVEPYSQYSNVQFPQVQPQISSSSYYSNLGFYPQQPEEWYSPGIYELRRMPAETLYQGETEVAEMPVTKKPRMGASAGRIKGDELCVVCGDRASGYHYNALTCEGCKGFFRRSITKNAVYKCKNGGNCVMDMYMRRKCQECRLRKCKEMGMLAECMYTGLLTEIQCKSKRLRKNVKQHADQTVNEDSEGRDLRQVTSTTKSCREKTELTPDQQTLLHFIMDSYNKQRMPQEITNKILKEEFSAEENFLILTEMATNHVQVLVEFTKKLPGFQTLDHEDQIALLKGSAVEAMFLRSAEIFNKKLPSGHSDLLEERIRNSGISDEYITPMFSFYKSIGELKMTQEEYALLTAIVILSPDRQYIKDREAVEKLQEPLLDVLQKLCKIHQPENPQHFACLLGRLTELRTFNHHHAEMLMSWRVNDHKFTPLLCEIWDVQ
Chain of Aryl hydrocarbon receptor (Homo sapiens) (P35869 whole entry, looked up): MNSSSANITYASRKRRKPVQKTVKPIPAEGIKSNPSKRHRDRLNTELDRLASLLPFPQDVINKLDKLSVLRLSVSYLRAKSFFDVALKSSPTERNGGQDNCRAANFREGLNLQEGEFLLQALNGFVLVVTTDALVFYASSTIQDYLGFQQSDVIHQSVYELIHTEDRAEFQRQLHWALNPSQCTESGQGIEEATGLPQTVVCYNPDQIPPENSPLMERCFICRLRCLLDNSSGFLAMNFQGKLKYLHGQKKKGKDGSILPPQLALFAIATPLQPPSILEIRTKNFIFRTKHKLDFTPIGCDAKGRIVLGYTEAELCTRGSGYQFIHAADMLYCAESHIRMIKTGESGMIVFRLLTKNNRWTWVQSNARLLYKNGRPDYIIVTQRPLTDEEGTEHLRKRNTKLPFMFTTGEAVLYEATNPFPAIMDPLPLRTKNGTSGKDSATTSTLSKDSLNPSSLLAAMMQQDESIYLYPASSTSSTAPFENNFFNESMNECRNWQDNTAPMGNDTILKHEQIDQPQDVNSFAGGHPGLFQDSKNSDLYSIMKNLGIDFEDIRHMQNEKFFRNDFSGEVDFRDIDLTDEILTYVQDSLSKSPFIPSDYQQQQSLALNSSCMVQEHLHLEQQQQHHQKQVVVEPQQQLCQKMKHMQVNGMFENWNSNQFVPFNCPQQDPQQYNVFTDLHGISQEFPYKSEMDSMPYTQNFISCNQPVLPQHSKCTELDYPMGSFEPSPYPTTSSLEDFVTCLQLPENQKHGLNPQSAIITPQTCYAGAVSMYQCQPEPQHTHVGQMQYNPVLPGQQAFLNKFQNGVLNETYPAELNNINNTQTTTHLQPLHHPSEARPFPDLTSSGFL
Chain of Vitamin D3 receptor (Homo sapiens) (P11473 whole entry, looked up): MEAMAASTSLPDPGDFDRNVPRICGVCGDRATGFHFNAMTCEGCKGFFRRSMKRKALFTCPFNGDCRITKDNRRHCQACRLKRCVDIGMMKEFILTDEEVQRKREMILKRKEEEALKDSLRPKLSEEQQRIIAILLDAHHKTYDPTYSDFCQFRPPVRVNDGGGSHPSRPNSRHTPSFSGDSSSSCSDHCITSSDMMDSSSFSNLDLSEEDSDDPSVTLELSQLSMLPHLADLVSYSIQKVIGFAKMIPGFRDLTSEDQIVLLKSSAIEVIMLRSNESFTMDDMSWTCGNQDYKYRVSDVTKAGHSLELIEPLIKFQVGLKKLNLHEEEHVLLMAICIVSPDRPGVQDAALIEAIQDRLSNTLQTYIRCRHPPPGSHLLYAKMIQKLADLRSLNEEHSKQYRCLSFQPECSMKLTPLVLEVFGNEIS
Chain of Peroxisome proliferator-activated receptor gamma (Homo sapiens) (P37231 whole entry, looked up): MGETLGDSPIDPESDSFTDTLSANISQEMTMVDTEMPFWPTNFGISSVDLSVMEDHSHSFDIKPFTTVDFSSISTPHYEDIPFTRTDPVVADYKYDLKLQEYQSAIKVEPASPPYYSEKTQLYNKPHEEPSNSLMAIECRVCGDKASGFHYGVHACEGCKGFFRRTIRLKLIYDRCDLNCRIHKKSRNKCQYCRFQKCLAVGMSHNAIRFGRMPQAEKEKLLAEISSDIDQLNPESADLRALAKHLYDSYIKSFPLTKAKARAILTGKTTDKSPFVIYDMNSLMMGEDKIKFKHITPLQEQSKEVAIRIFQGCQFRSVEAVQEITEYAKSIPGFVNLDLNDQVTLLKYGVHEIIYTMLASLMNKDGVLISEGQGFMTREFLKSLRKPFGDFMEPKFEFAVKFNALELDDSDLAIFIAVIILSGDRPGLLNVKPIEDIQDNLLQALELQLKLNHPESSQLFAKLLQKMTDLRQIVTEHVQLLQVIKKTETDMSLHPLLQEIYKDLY
Chain of Peroxisome proliferator-activated receptor delta (Homo sapiens) (Q03181 whole entry, looked up): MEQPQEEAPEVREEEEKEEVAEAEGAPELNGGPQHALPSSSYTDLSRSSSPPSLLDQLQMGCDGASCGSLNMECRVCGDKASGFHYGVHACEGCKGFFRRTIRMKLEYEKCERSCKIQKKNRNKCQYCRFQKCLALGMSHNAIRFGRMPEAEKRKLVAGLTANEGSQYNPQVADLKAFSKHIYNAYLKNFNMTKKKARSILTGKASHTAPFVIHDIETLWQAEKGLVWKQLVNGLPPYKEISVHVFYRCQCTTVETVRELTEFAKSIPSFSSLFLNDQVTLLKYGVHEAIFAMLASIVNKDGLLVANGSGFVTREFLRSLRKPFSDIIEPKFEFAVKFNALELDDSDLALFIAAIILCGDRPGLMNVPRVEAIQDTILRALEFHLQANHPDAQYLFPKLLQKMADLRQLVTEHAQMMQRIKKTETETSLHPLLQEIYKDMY

Cn1cnc2c1c(=O)[nH]c(=O)n2C
inactive: all assays above

CCCCCCCCCCCCCCCCCC(=O)OCC(O)CO (stereo not given)
inactive: all assays above

Cc1cccc2ccccc12
inactive: all assays above

CCOC(=O)C(C)(C)Oc1ccc(Cl)cc1
inactive: all assays above

CC(C)(C)NCC(O)c1ccc(O)c(CO)c1 (stereo not given)
not listed: [15] | [17] | [19] | [20]
inactive: all other assays above

CC(=O)c1ccc(S(=O)(=O)NC(=O)NC2CCCCC2)cc1
inactive: all assays above

COC(=O)c1ccc(C=O)cc1
inactive: all assays above

Nc1ccc(N=Nc2ccccc2)c(N)n1
active: [1] 27.4 µM and 54.5 µM | [2] 13.3 µM and 13.8 µM and 34.4 µM
inactive and 26.6 µM (active): [7]
43.9 µM (active) and inactive: [11]
not listed: [15] | [17]
inactive: all other assays above

Oc1cccc(O)c1
inactive: all assays above

CC(C)Cc1ccc(C(C)C(=O)O)cc1 (stereo not given)
not listed: [15] | [17] | [19] | [20]
inactive: all other assays above

CCCCC/C(C=O)=C\c1ccccc1
not listed: [19] | [20]
inactive: all other assays above

CC(O)COc1ccccc1 (stereo not given)
inactive: all assays above

Cc1ccc(O)c(-n2nc3ccccc3n2)c1
active: [2] 21.1 µM and 60.6 µM and 17.2 µM | [7] 60.6 µM
inactive: all other assays above

NC(=O)N1c2ccccc2C=Cc2ccccc21
not listed: [15] | [17] | [19] | [20]
inactive: all other assays above

N[C@@H](Cc1c[nH]c2ccc(O)cc12)C(=O)O
active: [2] 9.44 µM and 5.29 µM
not listed: [15] | [17]
inactive: all other assays above

C=CCOC(=O)CC(C)C
inactive: all assays above

CCCCCCCCOc1ccc(C(=O)c2ccccc2)c(O)c1
inactive and 48.6 µM (active): [7]
not listed: [16]
inactive: all other assays above

Cc1c(N(C)CS(=O)(=O)O)c(=O)n(-c2ccccc2)n1C
not listed: [15] | [17]
inactive: all other assays above

COCC(C)N (stereo not given)
inactive: all assays above

O=C(O)Cc1cccc2ccccc12
active: [4] 27.5 µM
inactive: all other assays above

CCCCCCCC(=O)OCC(O)CO (stereo not given)
not listed: [15] | [17] | [19] | [20]
inactive: all other assays above

CCCCCCCCCCCCCC(=O)OC(C)C
inactive: all assays above

COCCOCCOC
inactive: all assays above

COc1cc(O)c(C(=O)c2ccccc2)cc1S(=O)(=O)O
inactive: all assays above

CC(=O)CCC(C)C
active: [7] 61.1 µM
not listed: [19] | [20]
inactive: all other assays above

O=C1CCCCCN1
inactive: all assays above

N[C@@H](Cc1c[nH]c2ccccc12)C(=O)O
active: [2] 30.7 µM
not listed: [15] | [17]
inactive: all other assays above

COc1ccccc1O
inactive and 24.5 µM (active): [8]
inactive: all other assays above

CC(C)CC(C)CC(O)CC(C)C (stereo not given)
not listed: [20]
inactive: all other assays above
